Source: PubChem BioAssay (National Center for Advancing Translational Sciences (NCATS))
HCV inhibitor: HCV inhibition | Huh7.5.1 HCVcc-Cre infection, luciferase reporter, 44 h | Potency, µM (doses to about 41.8 µM), most hits filed as inhibitors | 3.4% of 340,000 active | AID 651820
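Compounds are dispensed onto cells plated 4 h earlier at 1,000 per well, with HCVcc-Cre virus (about 0.5 moi) added next. Following 44 h of culture, luminescent signal is measured for 15 sec after 15 min with substrate at room temperature.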
Vaccinia mCherry: inhibitors of vaccinia virus infection (mCherry reporter signal); Vaccinia virus mCherry reporter infection, fluorescence; Potency, µM (top dose mostly 36.5 µM), actives largely listed as inhibitors; 0.63% of 310,000 active; calls by dose curve; tested in A549 cells; note: nearly all actives have a fitted effect of over 35% in size
VACV Venus inh: inhibitors of vaccinia virus (Venus reporter); Vaccinia virus Venus reporter expression, fluorescence; Potency, µM (top dose mostly 36.5 µM), hits mostly inhibitors; 0.46% of 330,000 active; calls by dose curve; tested in A549 cells; note: nearly all actives have a fitted effect of over 30% in size
Pf growth 96h: P. falciparum growth inhibition at 96 hour, primary screen for plastid delayed-death inhibitors; P. falciparum luciferase reporter growth, 96 h; Potency, µM (doses to about 28.7 µM), actives largely listed as inhibitors; 6.9% of 320,000 active
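96 h incubation, 37 C, 5% CO2, of luciferase-reporter P. falciparum-infected RBCs (2% hematocrit, 0.05% parasitemia final) with test compounds; endpoint luminescence.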
Pf growth 48h: inhibits P. falciparum growth in the first generation, 48 h | P. falciparum luciferase growth in erythrocytes, 48 h | Potency, µM (titrated, usually from 28.7 µM), usual class: inhibitors | 5.9% of 310,000 active
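Firefly luciferase activity from engineered P. falciparum reports growth; inhibitors lower the luminescent signal. Cultures contained 2% hematocrit erythrocytes at 0.1% final parasitemia.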
NS1 function inh: influenza NS1 inhibition; Potency, µM (doses to about 46.1 µM); 0.4% of 270,000 active; calls by dose curve; note: actives are rising curves; nearly all actives have a fitted effect of over 50% in size
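Recovery from NS1-induced slow growth read by OD600 in budding yeast switched to galactose assay medium (pH 6.0, -URA) at 1:100 dilution. Compound 23 nl per well; the matching strain lacking NS1 serves as control.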
A number is an active result; – = inactive; ? = inconclusive; · = no result shown. Compounds with a hit are over-represented: about 11% of the library has one in this group of screens. Unless noted, calls come from the whole dose curve; as a rule, active = well fitted inhibition curve with a large enough effect; inconclusive = small, poorly fitted or top-dose-only effect, or another doubt; inactive = no such curve, though single readings can be large or run the other way.

SMILES	HCV inhibitor	Vaccinia mCherry	VACV Venus inh	Pf growth 96h	Pf growth 48h	NS1 function inh
O=C(O)c1ccc(CNS(=O)(=O)c2ccc(Oc3ccccc3Cl)cc2)cc1	–	·	·	?	–	–
CCOC(=O)c1[nH]c(C)c(C(=O)N2CCc3ccccc32)c1C	?	·	?	–	?	–
Cc1ccc(S(=O)(=O)n2nc(C)c(S(=O)(=O)N3CCOCC3)c2C)cc1	–	–	–	–	–	–
Clc1ccc(-c2nnc(C34CC5CC(CC(C5)C3)C4)o2)cn1	–	–	–	–	·	–
CC(C)NC(NC(=O)/C=C/c1ccccc1)C(Cl)(Cl)Cl (configuration not stated)	–	–	–	1.04µM	–	–
[2H]c1c([2H])c([2H])c(C(=O)c2sc(N3CCCCCC3)nc2-c2ccccc2)c([2H])c1[2H]	22µM	·	–	?	?	–
COc1cc(/C=C2\SC(=O)N(c3ccccc3Cl)C2=O)cc([N+](=O)[O-])c1O	–	·	·	–	–	–
Cc1ccc(C(=O)CSc2n[nH]c(-c3ccco3)n2)cc1C	–	·	·	?	–	–
COC(=O)c1ccc(CSc2nc3c(cnn3-c3ccc(Cl)cc3)c(=O)[nH]2)o1	–	–	–	6.57µM	–	–
O=C(CSc1nc(-c2ccccc2Cl)ns1)Nc1ccc2c(c1)OCO2	?	–	–	?	1.17µM	–
COc1ccc(C=O)cc1OC(=O)C1(C)Cc2ccccc2C(=O)O1 (configuration not stated)	–	–	–	–	–	·
CC1(C)Cc2c(cnn2-c2ccccc2)C(NC(=O)CCN2CCCC2=O)C1 (configuration not stated)	–	·	·	14.7µM	–	–
CCOc1ccccc1NC(=O)c1ccccc1-c1nc(-c2ccccc2OC)no1	11µM	·	–	?	?	–
CCN(CC)CC(=O)c1c[nH]c2ccc(C)cc12	–	·	–	–	?	–
O=C(CSc1nc2ccccc2c(=O)n1Cc1ccco1)Nc1cccc(O)c1	?	–	–	13µM	–	–
CCCCn1c(N)c(N(CC(C)C)C(=O)c2cccc(S(=O)(=O)N(C)c3ccc(C)cc3)c2)c(=O)[nH]c1=O	–	–	–	?	6.57µM	·
CSc1ncc(C(=O)Nc2ccc(Cl)cc2)c(C)n1	–	–	–	–	–	–
COc1cc(CNc2ccc(CNc3ncn[nH]3)cc2)ccc1OCC(=O)NC(C)(C)C	?	–	–	?	?	?
COC(=O)c1cc(C(C)=O)c(C)[nH]c1=O	–	–	–	5.22µM	–	–
Cc1nc(SCc2ccc(Cl)c(Cl)c2)n[nH]1	–	·	·	?	–	–
CC(=O)O[C@H]1C(=O)[C@@]2(C)[C@H]([C@H](OC(=O)c3ccccc3)[C@]3(O)C[C@H](OC(=O)[C@H](O)[C@@H](NC(=O)c4ccccc4)c4ccccc4)C(C)=C1C3(C)C)[C@]1(OC(C)=O)CO[C@@H]1C[C@@H]2O	?	?	?	0.059µM	0.074µM	·
CCOC(=O)C1=C(C)NC(=O)C1CC(=O)O (configuration not stated)	–	–	–	?	–	–
Cc1cccc2[nH]c3c(N4CCC5(CC4)OCCO5)ncnc3c12	8.9µM	·	·	?	?	–
O=C(Nc1ccc(CN2CCS(=O)(=O)CC2)cc1)c1ccccc1	–	·	·	–	–	–
CCCCCOC(=O)Cn1c(=O)oc2ccccc21	–	–	–	–	–	–
SMILES	HCV inhibitor	Vaccinia mCherry	VACV Venus inh	Pf growth 96h	Pf growth 48h	NS1 function inh
Cc1cccc(C2(c3cccc(C)c3)CC2C(=O)Nc2ccc([N+](=O)[O-])cc2O)c1 (configuration not stated)	?	?	?	?	2.1µM	–
COc1ccc(OCC(=O)Nc2cc(NC(=O)c3ccco3)ccc2OC)cc1	–	–	–	8.28µM	?	–
COc1cc(/C=C(/C#N)c2nc3ccccc3[nH]2)ccc1Oc1ncccc1[N+](=O)[O-]	2.5µM	?	–	?	15µM	–
CC[C@]12c3[nH]c4ccccc4c3CCN1C(=O)C(CC(=O)NCCc1ccccn1)C[C@@H]2C(=O)N1CCN(C(=O)c2ccco2)CC1 (some centres not stated)	0.56µM	–	–	·	·	·
COc1ccc2cc(C#N)c(N3CCOCC3)nc2c1	?	–	–	–	–	–
CCOC(=O)C1CCCN(C2=NC(=O)/C(=C/c3ccc(O)c(OCC)c3)S2)C1 (configuration not stated)	–	–	–	–	?	–
CCOC(=O)c1c(NC(=O)COc2ccccc2F)sc2c1CC(C)(C)NC2(C)C	?	–	–	?	11.7µM	·
COc1cc(Br)c(C(C)NC(=O)c2cccc(Br)c2)cc1OC (configuration not stated)	?	·	·	1.7µM	1.9µM	–
CCCc1cc(NCCCCO)n2c(nc3ccccc32)c1C#N	?	·	·	3.29µM	9.28µM	–
Cc1ccc(C2CC(c3cccs3)=NN2C(=O)CCl)cc1 (configuration not stated)	2.82µM	?	–	1.85µM	13.1µM	–
O=C(O)[C@@H](O)[C@@H](O)[C@H](O)[C@H](O)CO	·	–	–	8.49µM	6.01µM	–
